From PubChem BioAssay (NCATS)
“And” between values parts separate entries of the source, which are not always exact repeats. Equal entries are not always repeated. Inconclusive results are not listed. The source made the active and inactive calls. Unless noted, calls come from the whole dose curve; as a rule, active = well fitted curve in the direction sought with a large enough effect; inconclusive = small, poorly fitted or top-dose-only effect, or another doubt; inactive = no such curve, though single readings can be large; an effect the other way counts as inactive or inconclusive.

How the values were obtained:
[1] = NFAT Signaling Pathway (AID 444; active = well fitted curve in either direction with a large enough effect, not every such curve was filed as active;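 note: carbachol stimulus at about its EC50 of 1 µM final; % is set by controls: 0 for no effect and ±100 for the full control effect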); conditions: Jurkat NFAT-bla M1, carbachol, beta-lactamase ratio, 5 h; at 17.2 µM (top of the series) unless noted
In short: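 Read-out: CCF4 FRET ratio (460 nm/530 nm) after 1 h RT dye loading, used for %activity and AC50 from titration series. Cells: Jurkat NFAT-β-lactamase/M1 line, treated with compound plus 1 uM carbachol for 5 h, 37 °C.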

[2] = target: ATP-dependent 6-phosphofructokinase (Trypanosoma brucei brucei) (UniProt O15648); test: qHTS Assay to Find Inhibitors of T. brucei phosphofructokinase: hit validation (AID 492961);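 note: luminescence reports ADP formed as PFK phosphorylates fructose-6-phosphate with ATP; % is set by controls: 0 for no effect and ±100 for the full control effect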
Chain of ATP-dependent 6-phosphofructokinase (Trypanosoma brucei brucei) (O15648 whole entry, looked up): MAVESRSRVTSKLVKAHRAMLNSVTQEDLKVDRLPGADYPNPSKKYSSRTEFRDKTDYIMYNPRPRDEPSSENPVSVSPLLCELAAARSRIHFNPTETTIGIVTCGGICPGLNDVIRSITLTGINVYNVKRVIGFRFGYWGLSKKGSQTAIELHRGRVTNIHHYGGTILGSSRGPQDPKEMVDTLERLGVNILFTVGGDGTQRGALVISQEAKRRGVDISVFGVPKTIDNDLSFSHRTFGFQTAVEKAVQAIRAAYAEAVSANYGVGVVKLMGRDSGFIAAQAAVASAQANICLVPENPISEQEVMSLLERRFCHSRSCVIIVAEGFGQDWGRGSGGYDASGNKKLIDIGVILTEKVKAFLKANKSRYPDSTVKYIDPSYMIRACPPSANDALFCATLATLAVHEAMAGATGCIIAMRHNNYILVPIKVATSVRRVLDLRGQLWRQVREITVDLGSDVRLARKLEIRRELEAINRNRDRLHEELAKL
In short: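 In this biochemical qHTS validation, titrated compounds were tested against 1.25 nM PFK with 0.1 mM ATP and 0.5 mM F6P. Percent activity came from controls lacking or containing enzyme.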

[3] = S16 Schwann cell PMP22 intronic element beta-lactamase assay (AID 624044; calls by dose curve;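 note: 0% = DMSO and -100% = potassium clavulanate positive control; nearly all actives have a fitted effect of over 15% in size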)
In short: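 Rat S16 Schwann cells with beta-Lac driven by a PMP22 intronic element, compound-treated 24 h at 37 °C. LiveBLAzer FRET B/G read: 460 nm normalized to potassium clavulanate vs DMSO; 535 nm FRET as viability; concentration-effect curves classified.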

7G8 = test: qHTS profiling for inhibitors of Plasmodium falciparum proliferation (AID 504749); note: nearly all actives have a fitted effect of over 60% in size; note: potency is the fitted concentration of half-maximal effect; conditions: P. falciparum in erythrocytes, SYBR Green DNA, 72 h; series mostly up to 12.8 µM
In short: (§1)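 Infected RBCs, 0.3% parasitemia/2.5% Hct final; cpd 72 h, 37 C, 5% CO2; lysis buffer with saponin/triton/SYBR Green I, o/n RT dark; FI 485/535; norm. to artemisinin (0.29 uM) and DMSO.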

ICS = test: as above; conditions: P. falciparum in erythrocytes, SYBR Green DNA, 72 h; series mostly up to 12.8 µM
In short: as §1

[4] = target: Cytochrome P450 3A4 (Homo sapiens) (UniProt P08684); test: qHTS Assay for Inhibitors and Substrates of Cytochrome P450 3A4 (AID 884); note: nearly all actives have a fitted effect of over 50% in size; note: potency is the fitted concentration of half-maximal effect; for activity change, negative = inhibition: % is set by controls: 0 for no effect and ±100 for the full control effect
Chain of Cytochrome P450 3A4 (Homo sapiens) (P08684 whole entry, looked up): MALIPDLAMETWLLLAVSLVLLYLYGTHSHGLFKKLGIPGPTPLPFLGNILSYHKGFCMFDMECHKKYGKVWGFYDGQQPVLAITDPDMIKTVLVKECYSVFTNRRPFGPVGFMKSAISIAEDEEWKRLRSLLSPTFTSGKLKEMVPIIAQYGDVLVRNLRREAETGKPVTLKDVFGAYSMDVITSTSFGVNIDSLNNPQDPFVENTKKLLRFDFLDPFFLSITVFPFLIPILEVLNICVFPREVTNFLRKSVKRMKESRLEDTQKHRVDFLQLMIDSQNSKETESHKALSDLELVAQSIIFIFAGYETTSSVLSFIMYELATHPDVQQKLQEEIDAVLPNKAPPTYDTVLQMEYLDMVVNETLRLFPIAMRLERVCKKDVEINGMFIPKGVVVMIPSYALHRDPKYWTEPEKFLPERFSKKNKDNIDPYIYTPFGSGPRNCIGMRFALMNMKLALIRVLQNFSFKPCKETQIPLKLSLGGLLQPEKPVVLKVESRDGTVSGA
In short: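 20 nM human CYP3A4 with 25 uM Luciferin-PPXE (at KM) in 200 mM KPO4, preincubated 10 min with compound; NADPH regeneration started a 60 min RT reaction. Luciferin detected by luminescence, normalized to 57 uM ketoconazole as full inhibition.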

[5] = target: Cytochrome P450 2D6 (Homo sapiens) (UniProt P10635); test: qHTS Assay for Inhibitors and Substrates of Cytochrome P450 2D6 (AID 891); note: nearly all actives have a fitted effect of over 60% in size; note: potency is the fitted concentration of half-maximal effect;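 for activity change, negative = inhibition: luciferin methyl ether substrate demethylated by CYP2D6 with NADPH regeneration; % is set by controls: 0 for no effect and ±100 for the full control effect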
Chain of Cytochrome P450 2D6 (Homo sapiens) (P10635 whole entry, looked up): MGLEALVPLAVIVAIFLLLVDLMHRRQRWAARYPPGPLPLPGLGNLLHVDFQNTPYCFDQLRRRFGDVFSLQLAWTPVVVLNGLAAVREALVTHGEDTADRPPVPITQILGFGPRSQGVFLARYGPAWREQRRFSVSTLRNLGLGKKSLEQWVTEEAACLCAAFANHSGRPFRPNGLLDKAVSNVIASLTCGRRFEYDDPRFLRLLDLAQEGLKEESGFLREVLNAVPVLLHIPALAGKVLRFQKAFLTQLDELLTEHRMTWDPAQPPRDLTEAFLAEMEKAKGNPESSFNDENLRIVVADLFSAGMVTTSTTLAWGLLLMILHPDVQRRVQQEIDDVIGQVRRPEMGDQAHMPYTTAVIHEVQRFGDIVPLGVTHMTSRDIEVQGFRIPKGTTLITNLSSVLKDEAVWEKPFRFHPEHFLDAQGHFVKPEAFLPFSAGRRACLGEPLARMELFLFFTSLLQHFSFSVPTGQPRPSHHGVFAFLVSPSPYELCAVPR
In short: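 Human CYP2D6 (5 nM) with 30 uM Luciferin-ME EGE (at Km) in 100 mM KPO4, compound preincubated 10 min, then NADPH regeneration system for 60 min at room temperature. Luciferin read by luminescence; normalized to 1.43 uM quinidine.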

[6] = target: DNA dC->dU-editing enzyme APOBEC-3G (Homo sapiens) (UniProt Q9HC16); test: qHTS for inhibitors of Vif-A3G interactions: Validation (AID 588379); note: 0% is about no effect
Chain of DNA dC->dU-editing enzyme APOBEC-3G (Homo sapiens) (Q9HC16 whole entry, looked up): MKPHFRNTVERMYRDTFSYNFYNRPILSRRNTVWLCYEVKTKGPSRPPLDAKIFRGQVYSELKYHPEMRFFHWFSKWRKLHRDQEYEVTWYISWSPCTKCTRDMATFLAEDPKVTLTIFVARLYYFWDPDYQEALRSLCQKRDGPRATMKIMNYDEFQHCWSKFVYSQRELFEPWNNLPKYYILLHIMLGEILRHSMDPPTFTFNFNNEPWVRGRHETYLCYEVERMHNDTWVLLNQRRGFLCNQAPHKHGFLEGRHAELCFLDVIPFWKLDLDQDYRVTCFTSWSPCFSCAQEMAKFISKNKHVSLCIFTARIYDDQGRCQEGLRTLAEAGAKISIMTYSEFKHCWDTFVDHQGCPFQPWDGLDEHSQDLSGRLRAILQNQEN
In short: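 HeLa cells stably expressing Vif and A3G-eYFP, 700 cells/well, incubated overnight at 37 deg C, then exposed to compound overnight at 37 deg C. Inhibition of Vif-mediated degradation read as increased yellow fluorescence (Ex 488/Em 500-530) by laser-scanning cytometry.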

[7] = target: Cytochrome P450 3A4 (Homo sapiens) (UniProt P08684); test: qHTS Assay for Activators of Cytochrome P450 3A4 (AID 885); note: nearly all actives have a fitted effect of over 65% in size
In short: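 Signal was normalized against complete inhibition by 57 uM ketoconazole. The reaction used 20nM CYP3A4 with 25uM Luciferin-PPXE, 10-min compound preincubation and a 60-min NADPH-supported step at RT.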

CP335 = test: qHTS profiling for inhibitors of Plasmodium falciparum proliferation (AID 504749); note: nearly all actives have a fitted effect of over 60% in size; note: potency is the fitted concentration of half-maximal effect; conditions: P. falciparum in erythrocytes, SYBR Green DNA, 72 h; series mostly up to 12.8 µM
In short: as §1

DFO2036 = test: as above; conditions: P. falciparum in erythrocytes, SYBR Green DNA, 72 h; series mostly up to 12.8 µM
In short: as §1

DIV17 = test: as above; conditions: P. falciparum in erythrocytes, SYBR Green DNA, 72 h; series mostly up to 12.8 µM
In short: as §1

GB4 = test: as above; conditions: P. falciparum in erythrocytes, SYBR Green DNA, 72 h; series mostly up to 12.8 µM
In short: as §1

P93_24 = test: as above; conditions: P. falciparum in erythrocytes, SYBR Green DNA, 72 h; series mostly up to 12.8 µM
In short: as §1

TAB109 = test: as above; conditions: P. falciparum in erythrocytes, SYBR Green DNA, 72 h; series mostly up to 12.8 µM
In short: as §1

[8] = S16 Schwann cell PMP22 intronic element firefly luciferase assay (AID 624032);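 note: plate controls were DMSO for no effect and PTC124 positive control mean for full effect; nearly all actives have a fitted effect of over 30% in size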
In short: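 Luciferase reporter of PMP22 intronic-element expression in stably transfected S16 rat Schwann cells, read by ONE-Glo luminescence after 24 h compound exposure at 37 C. Activity scaled between DMSO (0%) and positive-control PTC124; concentration-effect curves quality-classified.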

CP215 = test: qHTS profiling for inhibitors of Plasmodium falciparum proliferation (AID 504749); note: nearly all actives have a fitted effect of over 60% in size; note: potency is the fitted concentration of half-maximal effect; conditions: P. falciparum in erythrocytes, SYBR Green DNA, 72 h; series mostly up to 12.8 µM
In short: as §1

[9] = Confirmation and Secondary Assay for Modulators of Hemoglobin Beta Chain Splicing at IVS2 654 locus (AID 910);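 note: HeLa cells stably carrying EGFP split by mutant beta-globin IVS2-654 intron; per-well total GFP intensity by laser scanning cytometry after 2-day treatment; % of control where 0% means no effect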
In short: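 Readout: per-well total peak green fluorescence (488 nm ex, 500–520 nm em) from objects 5–250 µm, reflecting correct splicing of an EGFP-654 reporter. Compounds were applied for 2 days at 37 °C to overnight-plated HeLa EGFP-654 cells; controls were DMSO and 500 nM IVS2-654 PNA.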

[10] = Confirmation and Secondary Assay for Modulators of Hemoglobin Beta Chain Splicing at IVS2 705 locus (AID 930);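 note: HeLa cells stably expressing the EGFP-705 splicing reporter; GFP fluorescence per well restored by corrected splicing of the IVS2-705 intron in EGFP; % of control where 0% means no effect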
In short: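 First, HeLa EGFP-705 cells are seeded at 500/well in Optimem with 2% FCS and left overnight. Next, compound or DMSO is added for 2 days. Finally wells are laser-scanned and total peak GFP intensity scored.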

CCC(=O)OCC(=O)[C@@]1(OC(=O)CC)[C@H](C)C[C@@H]2[C@@H]3[C@H]([C@@H](O)C[C@@]21C)[C@]1(C)C=CC(=O)C=C1C[C@@H]3Cl
inactive: activity change, negative = inhibition [1] 14% | outcome [2] | Potency [3]
active: Potency (7G8) 1 µM | Potency (ICS) 1.12 µM

CC(C)(C)NC(=O)[C@@H]1C[C@H]2CCCC[C@@H]2CN1C[C@H](O)[C@H](Cc1ccccc1)NC(=O)[C@@H](CC(N)=O)NC(=O)c1ccc2ccccc2n1
inactive: activity change, negative = inhibition [1] -14.7%

CS(=O)(=O)c1ccc([C@H](O)[C@H](CF)NC(=O)C(Cl)Cl)cc1
inactive: activity change, negative = inhibition [1] 1.9% | outcome [2]

C/C(=C\CNc1ncnc2nc[nH]c12)CO
inactive: Potency [4] | Potency [5] | outcome [6]

CC(C)CC(=O)N[C@H](C(=O)N[C@H](C(=O)N[C@@H](CC(C)C)[C@H](O)CC(=O)N[C@@H](C)C(=O)N[C@@H](CC(C)C)[C@H](O)CC(=O)O)C(C)C)C(C)C
inactive: activity change, negative = inhibition [1] -1.98%

C=Cc1c(C)c2cc3nc(cc4[nH]c(cc5nc(cc1[nH]2)C(C)=C5CCC(=O)O)c(CCC(=O)OC)c4C)[C@@]1(C)C3=CC=C(C(=O)OC)[C@H]1C(=O)OC (tested in a mixture with another compound)
inactive: Potency [7] | outcome [2] | Potency [3]
active: Potency (7G8) 0.355 µM | Potency (CP335) 3.79 µM | Potency (DFO2036) 11.2 µM | Potency (DIV17) 7.57 µM | Potency (GB4) 12 µM | Potency (ICS) 0.501 µM | Potency (P93_24) 8.91 µM | Potency (TAB109) 5.01 µM

C=C1C[C@@]23C[C@]1(O)CC[C@@H]2[C@]12C=C[C@@H](O)[C@](C)(C(=O)O1)[C@H]2[C@H]3C(=O)O
inactive: activity change, negative = inhibition [1] -11.2%

O=C(O)COCCN1CCN([C@@H](c2ccccc2)c2ccc(Cl)cc2)CC1
inactive: Potency [8] | Potency (CP215) | Potency (CP335) | Potency (DFO2036) | Potency (TAB109)

COC(=O)[C@@H]1[C@@H]2C[C@H]3c4[nH]c5cc(OC)ccc5c4CCN3C[C@@H]2C[C@H](OC(=O)/C=C\c2cc(OC)c(OC)c(OC)c2)[C@H]1OC
active: Potency (7G8) 3.16 µM | Potency (GB4) 5.1 µM | Potency (ICS) 4.47 µM | Potency (P93_24) 3.16 µM
inactive: activity change, negative = inhibition [1] 0.402% | outcome [2]

CC(=O)N[C@H](CS)C(=O)O
inactive: Potency [4] | Potency [5] | Potency [9] | Potency [10]

C[C@@]12CCC(=O)C[C@@H]1CC(=O)[C@H]1[C@H]3CCC[C@]3(C)C(=O)C[C@@H]12 (tested in a mixture with another compound)
inactive: activity change, negative = inhibition [1] -7.43%

CN[C@H]1[C@@H](O)[C@@H](NC)[C@@H]2O[C@@]3(O)C(=O)C[C@@H](C)O[C@H]3O[C@H]2[C@H]1O
inactive: activity change, negative = inhibition [1] -11.9% | outcome [2] | Potency [8] | Potency [3] | Potency (7G8) | Potency (CP215) | Potency (CP335) | Potency (DFO2036) | Potency (DIV17) | Potency (GB4) | Potency (ICS) | Potency (P93_24) | Potency (TAB109)

CCc1c(C)[nH]c2c1C(=O)[C@H](CN1CCOCC1)CC2
inactive: activity change, negative = inhibition [1] -21.1% | outcome [2] | Potency [8] | Potency (7G8) | Potency (CP215) | Potency (CP335) | Potency (DFO2036) | Potency (DIV17) | Potency (GB4) | Potency (ICS) | Potency (P93_24) | Potency (TAB109)

CCO[C@H]1O[C@@H]([C@H](COCc2ccccc2)OCc2ccccc2)[C@@H](OCc2ccccc2)[C@H]1O
inactive: activity change, negative = inhibition [1] -29.7% | outcome [2] | Potency [3] | Potency (CP335) | Potency (DFO2036) | Potency (TAB109)

CC(=O)S[C@H]1CC2=CC(=O)CC[C@@]2(C)[C@H]2CC[C@@]3(C)[C@H](CC[C@]34CCC(=O)O4)[C@@H]12
inactive: activity change, negative = inhibition [1] -8.69%

Clc1ccc([C@H](Cn2ccnc2)OCc2c(Cl)cccc2Cl)c(Cl)c1
inactive: outcome [2] | Potency [3]
active: Potency (7G8) 1.58 µM | Potency (CP215) 5.73 µM | Potency (DFO2036) 3.55 µM | Potency (DIV17) 4.05 µM | Potency (GB4) 4.55 µM | Potency (ICS) 1.58 µM | Potency (P93_24) 0.794 µM | Potency (TAB109) 2.82 µM

COc1cc(N[C@@H](C)CCCN)c2ncccc2c1
inactive: Potency [7] | outcome [2] | Potency [3]
active: Potency (7G8) 0.316 µM | Potency (CP215) 3.61 µM | Potency (CP335) 4.05 µM | Potency (DFO2036) 3.55 µM | Potency (DIV17) 0.642 µM | Potency (GB4) 0.809 µM | Potency (ICS) 0.708 µM | Potency (P93_24) 1 µM | Potency (TAB109) 1.78 µM

C=C(C)[C@H]1CC[C@]2(CO)CC[C@]3(C)[C@@H](CC[C@H]4[C@@]5(C)CC[C@@H](O)C(C)(C)[C@@H]5CC[C@@]43C)[C@H]12
inactive: activity change, negative = inhibition [1] -4.45%

COc1ccc(-c2cc(=O)c3c(O)cc(O)cc3o2)cc1
inactive: Potency [7] | Potency [9] | Potency [10] | outcome [6]
active: Potency [4] 2.51 µM and 7.94 µM and 3.16 µM

COc1ccc2c(c1)N(C[C@@H](C)CN(C)C)c1ccccc1S2
active: Potency [5] 0.0631 µM | Potency (7G8) 3.55 µM
inactive: Potency [7] | outcome [2] | Potency [3] | Potency (CP215) | Potency (CP335) | Potency (DFO2036) | Potency (P93_24) | Potency (TAB109)

CC/C=C\C[C@H]1C(=O)CC[C@@H]1CC(=O)O
inactive: Potency [4] | Potency [5] | outcome [6]

CC1(C)[C@@H](OC(=O)CCC(=O)O)CC[C@@]2(C)[C@H]1CC[C@@]1(C)[C@H]2C(=O)C=C2[C@H]3C[C@](C)(C(=O)O)CC[C@]3(C)CC[C@@]21C
inactive: outcome [2] | Potency [3] | Potency (7G8) | Potency (CP215) | Potency (CP335) | Potency (DIV17) | Potency (GB4) | Potency (ICS) | Potency (P93_24) | Potency (TAB109)
